Screening data as filed in PubChem BioAssay.
Compounds with a hit are over-represented: about 1.1% of the library has one in this group of screens.
ALOX12 inh – blocks human arachidonate 12S-lipoxygenase. P18054. purified 12hLO, xylenol orange hydroperoxide absorbance. Potency, µM (top dose mostly 108 µM), usual class: inhibitors. actives 1.1% (n = 580,000). AID 1671190
Target sequence (P18054 whole entry, looked up): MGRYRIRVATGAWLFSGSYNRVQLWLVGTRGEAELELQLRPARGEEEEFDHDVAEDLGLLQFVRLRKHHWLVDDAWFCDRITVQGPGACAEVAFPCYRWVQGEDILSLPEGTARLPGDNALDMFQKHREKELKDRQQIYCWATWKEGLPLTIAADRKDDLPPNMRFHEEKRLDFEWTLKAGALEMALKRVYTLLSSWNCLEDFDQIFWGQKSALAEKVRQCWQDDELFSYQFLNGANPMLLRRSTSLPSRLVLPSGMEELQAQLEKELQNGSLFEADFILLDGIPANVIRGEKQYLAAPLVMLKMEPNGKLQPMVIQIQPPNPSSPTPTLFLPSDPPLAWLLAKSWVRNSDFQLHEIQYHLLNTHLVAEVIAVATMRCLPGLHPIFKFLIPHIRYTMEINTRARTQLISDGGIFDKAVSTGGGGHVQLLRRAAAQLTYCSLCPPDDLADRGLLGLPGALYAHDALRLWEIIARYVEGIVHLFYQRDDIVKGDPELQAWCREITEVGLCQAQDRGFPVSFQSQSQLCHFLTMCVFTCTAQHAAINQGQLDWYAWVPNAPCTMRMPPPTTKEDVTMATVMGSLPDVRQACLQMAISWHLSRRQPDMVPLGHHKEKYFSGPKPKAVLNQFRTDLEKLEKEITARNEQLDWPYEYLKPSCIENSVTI
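Purified human 12hLO at 150 nM in 25 mM Hepes, 0.01% Triton X-100, pH 7.0, preincubated 15 min at room temperature with compound. Reaction started with 40 uM arachidonic acid, 30 min at room temperature. Hydroperoxide measured by Fe-xylenol orange, 573/405 nm absorbance ratio.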
Apoferritin bind – candidate novel general anesthetic via apoferritin binding | P02791 | apoferritin/1-aminoanthracene competitive binding, fluorescence | Potency, µM (top dose mostly 77.5 µM), most hits filed as inhibitors | actives 0.074% (n = 350,000); note: nearly all actives have a fitted effect of over 20% in size
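Steps: apoferritin (10 uM) was premixed with half-saturated 1-AMA in PBS, compounds were pin-transferred, plates stood 10 min at room temperature, fluorescence was read at 380/535 nm, and curves were fitted with a Hill equation.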
BCR signal inh – inhibitors of chronic active B-cell receptor signaling; ABC-DLBCL IkBa-CBG/CBR reporter, luminescence ratio, 4 h; Potency, µM (series often up to 46.1 µM), hits mostly inhibitors; actives 0.05% (n = 340,000); AID 493014; active = well fitted inhibition curve with a large enough effect in the signal ratio, with a control signal flat, not every such curve was filed as active; inconclusive = small, poorly fitted or top-dose-only effect, or effect the other way, or a change in a side signal; the % refers to the signal ratio
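Compounds up to 46 uM were incubated four hours with TMD8 cells whose green CBG68 luciferase is fused to IkappaBalpha; red CBR luminescence normalised the signal, and concentration-effect curves were fitted to fusion, red and ratio data.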
Glioma ERSR ind – inducers of ER stress response in human glioma cells | Potency, µM, hits mostly activators | actives 0.02% (n = 420,000) | AID 602332 | U87-MG GRP78 promoter luciferase reporter, 16 h; note: series mostly up to about 76 µM; nearly all actives have a fitted effect of over 35% in size
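Stably transfected U87-MG human glioma cells carrying a GRP78-based luminescent sensor were seeded at 1000 cells/well, pin-dosed with compounds and incubated 16 h. Luciferase reagent was then added, and end-point luminescence was read after 10 min at room temperature.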
A number is an active result; – = inactive; ? = inconclusive; · = not tested or not shown; ! = a repeat was not active. Unless noted, calls come from the whole dose curve; as a rule, active = well fitted curve in the direction sought with a large enough effect; inconclusive = small, poorly fitted or top-dose-only effect, or another doubt; inactive = no such curve, though single readings can be large; an effect the other way counts as inactive or inconclusive.

SMILES	ALOX12 inh	Apoferritin bind	BCR signal inh	Glioma ERSR ind
O=C(O)Cn1ccc2cc(OCCc3cccc(-c4ccc(F)cc4)c3)cnc21	50.1µM	·	·	·
O=C(NC1CCCCC1)N1Cc2[nH]cnc2C[C@H]1c1nc(-c2cccc([N+](=O)[O-])c2)no1	6.3µM	·	·	·
CC(C(=O)Nc1ccc2[nH]c(=O)[nH]c2c1)N(C)Cc1ccccc1N1CCCCC1 (configuration not stated)	–	·	·	·
COC(=O)c1ccccc1NC(=O)c1ccccc1OC(F)F	–	·	·	·
N#Cc1c(SCCN2CCOCC2)nc(N2CCCCC2)c2c1CCCC2	0.79µM	·	·	·
COc1ccc(C(CN)c2c[nH]c3ccccc23)cc1 (configuration not stated)	–	·	·	·
O=C(O)C(c1c[nH]c2cc(Br)ccc12)N1CCN(Cc2ccc(Cl)cc2Cl)CC1 (configuration not stated)	39.8µM	·	·	·
O=C(OCC(=O)N1c2ccccc2Sc2ccccc21)c1ccc2c(c1)OCCO2	–	·	·	·
CNc1oc(-c2ccc(Cl)cc2)nc1S(=O)(=O)c1ccc2c(c1)OCCO2	–	·	·	·
S=C(NCCc1ccccc1)Nc1ccc(Cl)cc1NC(=S)NCCc1ccccc1	17.8µM	·	·	·
CC(c1nc2ccccc2[nH]1)n1c(-c2ccncc2)nc2ccccc21 (configuration not stated)	–	·	·	·
Cc1oc(-c2cccc(F)c2)nc1CN1CCCN(C(=O)c2ccco2)CC1	?	–	–	–
COc1ccccc1N1CCN([C@@H]2[C@H](O)[C@H](CO)O[C@@H]2CNC(C)C)CC1	20µM	·	·	·
Cc1c(Cc2ccccc2)c(=O)oc2c(O)c(O)ccc12	4µM	–	–	–
Cc1ccc(S(=O)(=O)N/N=C/c2cc(Br)ccc2O)cc1	–	–	?	–
O=C(O)CN1C(=O)/C(=C\c2cccc(OCc3ccc(F)cc3)c2)SC1=S	50µM	–	?	–
Cc1cccc(C)c1NC(=S)NCCc1ccc(O)c(O)c1	35µM	–	?	16µM
O=C1CSC(=S)N1N=Cc1c(O)ccc2ccccc12	11µM	·	·	–
O=C1NC(C(=O)O)=CC(c2ccc([N+](=O)[O-])cc2)N1 (configuration not stated)	?	–	–	–
CC1CCC(NC(=O)Nc2cccs2)CC1 (configuration not stated)	12.6µM	?	?	–
C=CCn1c(=O)c2c(nc(-n3nc(C)c(C)c3C)n2CC)n(C)c1=O	–	·	·	·
Cc1ccc(C)c(OCCC(=O)N2CCN(S(=O)(=O)c3cccs3)CC2)c1	–	·	·	·
Cc1ccc(C)c(N/N=C2\CCCNC2=O)c1	8.91µM	–	–	–
COc1ccc2[nH]cc(CCNC(=O)c3ccc(N4CC5CC(C4)[C@H]4CCCC(=O)N4C5)nc3)c2c1 (some centres not stated)	–	·	·	·
O=C(NNC(=O)c1ccc([N+](=O)[O-])cc1)c1ccc(Br)cc1	–	–	–	–
SMILES	ALOX12 inh	Apoferritin bind	BCR signal inh	Glioma ERSR ind
CCOC(=O)c1ccc(N2CN(CCc3ccccc3)CNC2=S)cc1	44.7µM	–	?	–
Cc1ccc(C)c(NC(=S)N(Cc2ccc(Cl)cc2)Cc2ccc(C(=O)O)cc2)c1	44.7µM	–	–	–
N#Cc1cccnc1N1CCN(c2nccc(N3CCCC(O)C3)n2)CC1 (configuration not stated)	–	·	·	·
CC(C)n1nc(C(=O)Nc2ccc(Oc3ccccc3)cc2)c2ccccc2c1=O	–	·	·	·
O=C(c1ccccc1OCC1CCCN(Cc2ccncc2F)C1)N1CCCC1 (configuration not stated)	–	·	·	·
Cc1ccc(-c2csc(N)c2C#N)c(C)c1	22µM	·	·	·
O=C(c1cccc(F)c1)N1CCC[C@@]2(CCN(C(c3ccccc3)c3ccccc3)C2)C1	–	·	·	13µM
COCCNC(=S)N1CCC2CC1c1cc(-c3ccc4c(c3)OCO4)ccc12 (configuration not stated)	28µM	·	·	–
CC(=O)N1CCC(Oc2ccccc2)C1 (configuration not stated)	–	·	·	·
c1ccc(-c2cc3nc(NCc4ccc5c(c4)OCO5)ccn3n2)cc1	–	·	·	–
O=C(C(Sc1nc2ccccc2o1)c1ccccc1)N1CCCC1 (configuration not stated)	–	·	·	·
O=C1NC2(CCN(CC3CCCCC3)CC2)COc2ccccc21	63µM	·	·	·
O=C(CN1CCN(c2ccccc2)CC1)Nc1oc2ccccc2c(=O)c1-c1ccc(F)cc1	–	·	·	·
Cc1nc(CC#N)n[nH]1	–	·	·	·
Cc1nc2ccccc2c(=O)n1-c1cccc(NC(=O)c2cccs2)c1	–	·	–	–
Cc1ccc(NC(=O)CC2(C(=O)O)CCCCC2)c(C)c1	–	·	·	·
CCc1ccc(NC(=S)N(Cc2ccc(Cl)cc2)Cc2ccc(C(=O)O)cc2)cc1	39.8µM	–	?	–
CC(C)(C)c1cc(NC(=O)CS(=O)(=O)c2ccccc2)on1	–	·	·	·
Cc1ccccc1OCC(=O)OCC(=O)Nc1ncc(Cl)c(C)c1Cl	8.91µM	·	–	–
COc1ccc(NC(=O)Cn2cc(S(=O)(=O)Cc3ccc(F)cc3)c3ccccc32)cc1OC	50µM	–	·	–
S=C(NCCc1ccccc1)N1CCC2CC1c1cc(-c3ccc4c(c3)OCO4)ccc12 (configuration not stated)	28µM	·	·	–
O=C(O)c1ccc2c(=O)n3c(nc2c1)/C(=C/c1cccc(O)c1)CC3	7.94µM	–	–	–
CCOc1cc(N2CCOCC2)c(OCC)cc1NC(=O)CSc1ncccc1C(=O)O	11.2µM	·	?	–
COc1ccccc1SC(C)C(=O)NC1CCCC1 (configuration not stated)	–	·	·	·
Cc1ccc(NC(=O)COc2c(CO)cc(F)cc2CO)cc1	–	·	·	·
SMILES	ALOX12 inh	Apoferritin bind	BCR signal inh	Glioma ERSR ind
Cc1cscc(C)c1=S	18µM	·	·	–
CCOc1cc(C(=O)N(C)Cc2cc3cc(OC)ccc3[nH]c2=O)cc(OCC)c1OCC	2µM!	–	–	–
N#CC1=C(N)OC2=C(C(=O)CC(c3ccccc3)C2)C1c1cccnc1 (configuration not stated)	–	–	?	–
O=C(NC(=S)Nc1nc(-c2ccccc2)cs1)c1cncc(Br)c1	–	–	–	–
Cc1ccc(NC(=O)CCc2ncc(-c3ccccc3F)o2)cc1C	–	·	·	·
Cc1ccc2nc(-c3ccc(C)c(NC(=O)c4ccc5c(c4)OCO5)c3)oc2c1	–	·	·	·
CNS(=O)(=O)c1ccc(NCCc2ccc(S(N)(=O)=O)s2)c([N+](=O)[O-])c1	18µM	·	·	·
O=C(c1ccccc1)N1CCN(Cc2ccccc2)CC1	?	–	–	–
COc1ccc([C@H]2CC(=O)C[C@@H](CCn3cc(-c4ccccc4)nn3)O2)cc1	10µM	·	·	·
Cc1n[nH]c(C)c1CCCCOc1ccccc1	–	–	–	–
CN=C1S/C(=C/c2cn(CC(=O)OC)c3ccccc23)C(=O)N1C	28µM	–	?	–
